Where “and” joins values, the source holds several entries; their conditions need not be identical. Equal values may be shown once. Hit rate of the full screen: of about 5,500 compounds, about 2,000 (36%) were called active. Roughly 18% stayed inconclusive and do not appear here. Rule as the data show it: active = normalized growth mostly below about 0.91 (no sharp cut-off); inconclusive = no clear call, values can overlap the other calls; inactive = mostly above about 0.92. The list shows a part of the results.
Experiment: chemical genetic growth profiling, strain panel (AID 1159580);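 also: tested at 20 µM; growth read once vehicle control cultures reached saturation at 30 °C; 1 = growth at the plate median or of vehicle wells; lower values mean less growth of the strain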
Settings: S. cerevisiae deletion strains, growth OD

Measured: normalized growth

COc1ccc2c(c1)c(CC(=O)OCC(=O)O)c(C)n2C(=O)c1ccc(Cl)cc1
inactive: locus YAL013W, strain DEP1, stronger effect = lower value 1.01 | locus YAL021C, strain ccr4, stronger effect = lower value 0.982 | locus YAL026C, strain drs2, stronger effect = lower value 1.01 | locus YAL030W, strain snc1, stronger effect = lower value 0.99 | locus YBL061C, strain skt5, stronger effect = lower value 1 | locus YBR009C, strain hhf1, stronger effect = lower value 0.991 | locus YBR021W, strain FUR4, stronger effect = lower value 1.01 | locus YBR023C, strain chs3, stronger effect = lower value 1.01 | locus YBR171W, strain sec66, stronger effect = lower value 0.978 | locus YBR229C, strain ROT2, stronger effect = lower value 1.02 | locus YBR231C, strain swc5, stronger effect = lower value 0.973 | locus YBR279W, strain paf1, stronger effect = lower value 1.01 | locus YCL011C, strain gbp2, stronger effect = lower value 1.02 | locus YCL016C, strain dcc1, stronger effect = lower value 1.01 | locus YCL029C, strain bik1, stronger effect = lower value 1.04 | locus YCL069W, strain vba3, stronger effect = lower value 1 | locus YCR088W, strain abp1, stronger effect = lower value 1.01 | locus YDL005C, strain med2, stronger effect = lower value 0.979 | locus YDL035C, strain GPR1, stronger effect = lower value 1.02 | locus YDL040C, strain nat1, stronger effect = lower value 0.995 | locus YDL074C, strain BRE1, stronger effect = lower value 1.01 | locus YDL101C, strain DUN1, stronger effect = lower value 1.02 | locus YDL134C, strain PPH21, stronger effect = lower value 1.02 | locus YDL185W, strain tfp1, stronger effect = lower value 1.02 | locus YDL192W, strain arf1, stronger effect = lower value 1.02 | locus YDR001C, strain nth1, stronger effect = lower value 1.01 | locus YDR069C, strain doa4, stronger effect = lower value 0.996 | locus YDR101C, strain arx1, stronger effect = lower value 1.02 | locus YDR137W, strain rgp1, stronger effect = lower value 1.02 | locus YDR150W, strain NUM1, stronger effect = lower value 1.02 | locus YDR159W, strain sac3, stronger effect = lower value 0.964 | locus YDR162C, strain NBP2, stronger effect = lower value 1.01 | locus YDR195W, strain ref2 0.939 | locus YDR297W, strain sur2, stronger effect = lower value 1 | locus YDR318W, strain mcm21, stronger effect = lower value 1.02 | locus YDR334W, strain swr1, stronger effect = lower value 1 | locus YDR335W, strain msn5, stronger effect = lower value 0.989 | locus YDR388W, stronger effect = lower value 1.01 | locus YDR392W, strain spt3, stronger effect = lower value 1.03 | locus YDR502C, strain sam2, stronger effect = lower value 1.03 | locus YEL003W, strain gim4, stronger effect = lower value 0.988 | locus YEL037C, strain rad23, stronger effect = lower value 1 | locus YEL061C, strain CIN8 (second series), stronger effect = lower value 0.995 | locus YEL061C, strain CIN8, stronger effect = lower value 1.01 | locus YER015W, strain faa2, stronger effect = lower value 1 | locus YER016W, strain bim1, stronger effect = lower value 1.01 | locus YER110C, stronger effect = lower value 1.02 | locus YER111C, strain swi4, stronger effect = lower value 0.991 | locus YER155C, strain BEM2 (second series), stronger effect = lower value 0.989 | locus YER155C, strain BEM2, stronger effect = lower value 1.01 | locus YER167W, strain BCK2, stronger effect = lower value 1.01 | locus YFR010W, strain ubp6, stronger effect = lower value 0.994 | locus YGL078C, strain dbp3, stronger effect = lower value 1.01 | locus YGL086W, strain mad1, stronger effect = lower value 1.01 | locus YGL167C, strain pmr1, stronger effect = lower value 0.987 | locus YGL173C, strain kem1, stronger effect = lower value 0.976 | locus YGL227W, strain vid30, stronger effect = lower value 0.999 | locus YGL240W, strain doc1, stronger effect = lower value 0.982 | locus YGL248W, strain PDE1, stronger effect = lower value 1.01 | locus YGL253W, strain hxk2, stronger effect = lower value 1.01 | locus YGR078C, strain PAC10, stronger effect = lower value 1.02 | locus YGR135W, strain pre9, stronger effect = lower value 1.02 | locus YGR229C, strain SMI1, stronger effect = lower value 1.02 | locus YGR252W, strain gcn5, stronger effect = lower value 0.987 | locus YHR013C, strain ard1, stronger effect = lower value 1.09 | locus YHR027C, strain rpn1, stronger effect = lower value 0.999 | locus YHR030C, strain SLT2, stronger effect = lower value 1.02 and 0.958 | locus YHR079C, strain IRE1 (second series), stronger effect = lower value 1.01 | locus YHR079C, strain IRE1, stronger effect = lower value 0.941 | locus YHR094C, strain hxt1, stronger effect = lower value 1.01 | locus YHR129C, strain ARP1, stronger effect = lower value 1 | locus YHR142W, strain chs7, stronger effect = lower value 1.01 | locus YHR200W, strain rpn10, stronger effect = lower value 1.01 | locus YIL066C, strain RNR3, stronger effect = lower value 1.02 | locus YIL073C, strain SPO22, stronger effect = lower value 1.06 | locus YIL125W, strain kgd1, stronger effect = lower value 1.01 | locus YIR030C, strain dcg1, stronger effect = lower value 1.02 | locus YJL092W, strain hpr5, stronger effect = lower value 0.981 | locus YJL095W, strain BCK1 (second series), stronger effect = lower value 1.01 | locus YJL095W, strain BCK1, stronger effect = lower value 1.05 and 0.968 | locus YJL115W, strain asf1, stronger effect = lower value 0.992 | locus YJL129C, strain trk1, stronger effect = lower value 0.979 | locus YJL134W, strain LCB3, stronger effect = lower value 1.01 | locus YJL154C, strain vps35, stronger effect = lower value 0.992 | locus YJL164C, strain tpk1, stronger effect = lower value 1.03 | locus YJL166W, strain qcr8, stronger effect = lower value 0.974 | locus YJL168C, strain set2, stronger effect = lower value 1.01 | locus YJL187C, strain SWE1 (second series), stronger effect = lower value 1.03 | locus YJL187C, strain SWE1, stronger effect = lower value 1.01 | locus YJR043C, strain POL32, stronger effect = lower value 1.03 | locus YJR066W, strain TOR1, stronger effect = lower value 0.89
